Experimental data published in the supplement of paper PMC7669877.
± gives the uncertainty stated by the source.

Tested on: Candidatus Liberibacter solanacearum in potato hairy roots
Assay: relative CLso titer (% of untreated control); higher = less inhibition of bacterial titer
Conditions: 10 µM; 72 h
Protocol: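 Primary screen of ~220 Spectrum collection (MicroSource) compounds at 10 µM (0.1% DMSO) on Candidatus Liberibacter solanacearum-infected potato hairy roots in multi-well plates (Gamborg B-5 medium, vacuum infiltrated, 21 °C, dark, 72 h). CLso titer was measured by qPCR of 16S rDNA normalised to potato RPL2 (2^-ddCq), pairwise-standardised against untreated controls, averaged over two biological replicates and expressed as % of untreated.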

| SMILES | relative CLso titer [%] |
| --- | --- |
| CN(C)c1cnccn1 | 120 ± 27 |
| C[C@@](Cc1ccc(O)c(O)c1)(NN)C(=O)O | 138.8 ± 1.3 |
| O=C(O)CCC(=O)Nc1ccc(S(=O)(=O)Nc2nccs2)cc1 | 100 ± 28 |
| CCCCOc1ccc(C(=O)CCN2CCCCC2)cc1 | 156 ± 14 |
| C[C@@H]1C[C@H]2[C@@H]3CCC4=CC(=O)C=C[C@]4(C)[C@@]3(F)[C@@H](O)C[C@]2(C)[C@@]1(O)C(=O)COP(=O)(O)O | 137 ± 29 |
| CC1=C(C(=O)O)N2C(=O)[C@@H](NC(=O)[C@H](N)c3ccccc3)[C@H]2SC1 | 87.1 ± 16 |
| Nc1ccc(S(=O)(=O)c2ccc(N)cc2)cc1 | 94.3 ± 19 |
| CN(C)[C@@H]1C(O)=C(C(N)=O)C(=O)[C@@]2(O)C(O)=C3C(=O)c4c(O)ccc(Cl)c4[C@@H](O)[C@H]3C[C@@H]12 | 173 ± 42 |
| CCCCOc1cc(C(=O)NCCN(CC)CC)c2ccccc2n1 | 147 ± 76 |
| CC(=O)N[C@@H](CS)C(=O)O | 55.7 ± 25 |
| NCCCCCC(=O)O | 39.2 ± 4.1 |
| CC1=C(/C=C/C(C)=C/C=C/C(C)=C/CO)C(C)(C)CCC1 | 195 ± 25 |
| CCS(=O)(=O)CCn1c([N+](=O)[O-])cnc1C | 116 ± 0.28 |
| CCCOc1cc(N)ccc1C(=O)OCCN(CC)CC | 102 ± 10 |
| C=C1CC[C@H](O)C/C1=C/C=C1\CCC[C@]2(C)[C@@H]([C@H](C)/C=C/[C@H](C)C(C)C)CC[C@@H]12 | 113 ± 37 |
| C[C@]12CC[C@@H]3c4ccc(O)cc4CC[C@H]3[C@@H]1CC[C@@H]2O | 126 ± 25 |
| O=C(O)CN1C(=O)c2cccc3cccc(c23)C1=O | 145 ± 46 |
| CCN(CCCc1ccccc1)CCCc1ccccc1 | 66.9 ± 21 |
| CNC[C@H](O)c1ccc(O)c(O)c1 | 173 ± 86 |
| COc1ccc(O)cc1 | 173 ± 58 |

| SMILES | relative CLso titer [%] |
| --- | --- |
| CN(C)CCOC(=O)C(c1ccccc1)C1(O)CCCC1 (stereo not given) | 23.4 ± 4.1 |
| CS(=O)(=O)OCCCCOS(C)(=O)=O | 66.9 ± 7.5 |
| C=C1c2cccc(O)c2C(=O)C2=C(O)[C@]3(O)C(=O)C(C(N)=O)=C(O)[C@@H](N(C)C)[C@@H]3[C@@H](O)[C@H]12 | 79.1 ± 26 |
| C[N+](C)(C)CCOC(N)=O | 41.99 ± 0.24 |
| CC(=O)Oc1cc2c(s1)CCN(C(C(=O)C1CC1)c1ccccc1F)C2 (stereo not given) | 55.4 ± 2.9 |
| O=C1NS(=O)(=O)c2ccccc21 | 73.2 ± 19 |
| CCOC(=O)[C@H](CCc1ccccc1)N[C@@H](C)C(=O)N1CCC[C@H]1C(=O)O | 135 ± 34 |
| Nc1ccc(C(=O)O)cc1 | 67.7 ± 7.7 |
| Nc1ccc(S(=O)(=O)Nc2ccc(Cl)nn2)cc1 | 52.4 ± 4.8 |
| O=C(O)P(=O)(O)O | 165 ± 29 |
| CC(=O)OCC(=O)[C@@]1(O)CC[C@H]2[C@@H]3CCC4=CC(=O)CC[C@]4(C)[C@H]3C(=O)C[C@@]21C | 27.6 ± 3 |
| CO[C@@]1(NC(=O)C2SC(=C(C(N)=O)C(=O)O)S2)C(=O)N2C(C(=O)O)=C(CSc3nnnn3C)CS[C@@H]21 (stereo not given in full) | 138 ± 17 |
| Nc1ccn([C@@H]2O[C@H](CO)[C@@H](O)[C@@H]2O)c(=O)n1 | 83.2 ± 46 |
| OCC(S)CS (stereo not given) | 67.2 ± 36 |
| C[C@@H]1NC(=O)[C@@H](N)CNC(=O)[C@H](C2CCNC(=N)N2)NC(=O)/C(=C/NC(N)=O)NC(=O)[C@H](CNC(=O)CC(N)CCCN)NC1=O.N=C1NCCC([C@@H]2NC(=O)/C(=C/NC(N)=O)NC(=O)[C@H](CNC(=O)CC(N)CCCN)NC(=O)[C@H](CO)NC(=O)[C@@H](N)CNC2=O)N1 (stereo not given in full) | 63.2 ± 9.8 |
| O=S(=O)(O)CCS | 110 ± 3.6 |
| OCCN(CCO)c1nc(N2CCCCC2)c2nc(N(CCO)CCO)nc(N3CCCCC3)c2n1 | 107 ± 26 |
| Nc1ccc(C(=O)O)c(O)c1 | 73 ± 16 |
| C[C@H]1O[C@@H](O[C@H]2[C@@H](O)C[C@H](O[C@H]3[C@@H](O)C[C@H](O[C@H]4CC[C@@]5(C)[C@H](CC[C@@H]6[C@@H]5C[C@@H](O)[C@]5(C)[C@@H](C7=CC(=O)OC7)CC[C@]65O)C4)O[C@@H]3C)O[C@@H]2C)C[C@H](O)[C@@H]1O | 86.7 ± 7.9 |
| CC12CCC(CC1=O)C2(C)C (stereo not given) | 97 ± 38 |
